Calls of active or inactive are those of the source. Calls come from the whole dose curve.
Target: Thyrotropin-releasing hormone receptor (Homo sapiens) (UniProt P34981)
Test: qHTS assay to identify small molecule agonists of the thyrotropin-releasing hormone receptor (TRHR) signaling pathway (AID 1346891);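 note: HEK293 cells expressing TRHR with calcium dye readout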
Details: TRHR-HEK293 calcium fluorescence, agonist mode; series mostly up to 57.6 µM; activation: at the top concentration
Description: National Center for Advancing Translational Sciences [NCATS] NIH Chemical Genomics Center [NCGC] U.S. Environmental Protection Agency [EPA] National Institutes of Environmental Health Sciences [NIEHS] National Toxicology Program [NTP] Assay overview: Thyrotropin-releasing hormone (TRH) receptor (TRHR) is a G-protein-coupled receptor which binds the tripeptide thyrotropin releasing hormone. TRHR is found in the brain and, when bound by TRH, acts (through phospholipase C) to increase intracellular inositol trisphosphate. It plays a crucial role in the anterior pituitary where it controls the synthesis and secretion of thyroid stimulating hormone and prolactin. The TRHR-Hek293 assay is a cell-based assay, and it has the potential to screen G protein-coupled receptors. A compound/drug can either activate (agonist) or suppress (antagonist) GPCRs that can be monitored by levels of intracellular calcium. Using this assay, the Tox21 10K compound library was screened to identify potential TRHR agonists.
Assay Protocol Summary: The TRHR-Hek293 cells were dispensed at 1500cells/4uL/well in 1536-well black-clear bottom plates using a Multidrop dispenser. After the assay plates were incubated at a 37 C/5% CO2 incubator for 18 hours, 4 uL of Dye-Loading Solution was added to each well. The plates were incubated at 37 C for 2 hours. For agonist mode, 23 nL of compounds dissolved in DMSO, positive controls or DMSO only was transferred to the assay plate by a pin tool. The fluorescence intensity in the plates was measured using FDSS 7000EX kinetic plate reader for 3 min at 1 sec intervals. Each test compound was measured at 15 concentrations and in triplicates.
% is set by controls: 0 for no effect and ±100 for the full control effect.

Chain of Thyrotropin-releasing hormone receptor (Homo sapiens) (P34981 whole entry, looked up): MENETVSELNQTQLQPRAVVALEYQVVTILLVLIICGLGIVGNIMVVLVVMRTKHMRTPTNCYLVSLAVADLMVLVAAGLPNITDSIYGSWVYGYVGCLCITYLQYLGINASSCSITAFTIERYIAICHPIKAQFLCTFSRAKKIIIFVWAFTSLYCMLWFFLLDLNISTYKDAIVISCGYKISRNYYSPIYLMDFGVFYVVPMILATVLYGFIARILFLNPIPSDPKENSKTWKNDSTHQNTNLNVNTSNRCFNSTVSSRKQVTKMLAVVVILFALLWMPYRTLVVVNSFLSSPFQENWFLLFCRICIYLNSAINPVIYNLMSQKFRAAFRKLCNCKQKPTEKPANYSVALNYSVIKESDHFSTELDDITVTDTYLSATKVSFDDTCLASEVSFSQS

| SMILES | activation |
| --- | --- |
| CC(=O)C(Cl)C(=O)N(C)C (stereo not given) | -0.337% (inactive) |
| CCC(C)c1cccc(C(C)CC)c1O (stereo not given) | 20.8% (inactive) |
| COc1nc(C)nc(NC(=O)NS(=O)(=O)c2ccccc2Cl)n1 | -0.012% (inactive) |
| CCOP(=S)(OCC)SC(CCl)N1C(=O)c2ccccc2C1=O (stereo not given) | -0.977% (inactive) |
| O=C1C[C@@H]2OCC=C3CN4CC[C@]56c7ccccc7N1[C@H]5[C@H]2[C@H]3C[C@H]46 | 0.594% [at 26.5 µM] (inactive) |
| c1ccc(Nc2ccc(Nc3ccccc3)cc2)cc1 | 3.89% (inactive) |
| CCOP(=S)(OCC)Oc1cc(C)nc(N(CC)CC)n1 | 0.125% (inactive) |
| ClSC(Cl)(Cl)Cl | -0.107% (inactive) |
| COC(=O)/C=C(\C)OP(=O)(OC)OC | -0.0634% (inactive) |
| Brc1cccc(-c2ccccc2)c1 | 0.0136% (inactive) |
| ClCBr | -0.0943% (inactive) |
| Nc1c(Cl)c(Cl)c(Cl)c(Cl)c1Cl | 0.508% (inactive) |
| NC1CCC(CC2CCC(N)CC2)CC1 (stereo not given) | 0.345% (inactive) |
| C[C@]12CC[C@H]3[C@@H](CCC4=CC(=O)CC[C@@H]43)[C@@H]1CC[C@@H]2OC(=O)CCc1ccco1 | 0.104% [at 26.5 µM] (inactive) |
| CN(C)c1ccc(N)cc1 | 1.48% (inactive) |
| Clc1c(Cl)c(Cl)c(Cl)c(Cl)c1Cl | -0.641% [at 5.23 µM] (inactive) |
| O=S(=O)(O)F | -0.565% (inactive) |
| c1ccc2c(c1)cc1ccc3cccc4ccc2c1c34 | 0.261% (inactive) |
| Clc1ccc(C(Cl)(Cl)Cl)cc1Cl | 0.12% (inactive) |
| COP(=O)(OC)O/C(=C\Cl)c1cc(Cl)c(Cl)cc1Cl | -0.554% (inactive) |

| SMILES | activation |
| --- | --- |
| CCCCCCC[CH2][Sn]([Cl])([Cl])[CH2]CCCCCCC | 0.0241% (inactive) |
| CCCCC(CC)COC(=O)OOC(C)(C)C (stereo not given) | 0.0978% (inactive) |
| CC(C)C(Br)C(=O)NC(N)=O (stereo not given) | -0.159% [at 26.5 µM] (inactive) |
| COC(=O)c1ccccc1S(=O)(=O)NC(=O)Nc1nc(C)nc(OC)n1 | -0.184% (inactive) |
| Cc1cc2c3c(c1)C(c1ccccc1)=N[C@@H](NC(=O)c1ccncc1)C(=O)N3CC2 | 0.453% (inactive) |
| CCOP(=O)(OCC)Oc1nc(Cl)c(Cl)cc1Cl | -0.132% (inactive) |
| C[C@]12Cc3cn[nH]c3C[C@@H]1CC[C@@H]1[C@@H]2CC[C@@]2(C)[C@H]1CC[C@]2(C)O | -0.533% [at 26.5 µM] (inactive) |
| CNC(=O)Oc1cc(C)cc(C(C)C)c1 | 0.0717% (inactive) |
| NC(=O)C(Cl)Cl | 0.0454% (inactive) |
| COC(=O)N(OC)c1ccccc1COc1ccn(-c2ccc(Cl)cc2)n1 | 0.66% (inactive) |
| Brc1ccc(Oc2ccc(Br)cc2Br)c(Br)c1 | 0.653% (inactive) |
| CN1CCc2cc3c(cc2C1O)OCO3 (stereo not given) | -0.0476% (inactive) |
| CCOP(=O)(OCC)Oc1cc(C)nc(C(C)C)n1 | -0.327% (inactive) |
| CCN1CCC2(CC1)COc1cc3c(cc12)N(C(=O)c1ccc(-c2ccc(-c4nnc(C)o4)cc2C)cc1)CC3 | 0.0347% (inactive) |
| Cc1ccccc1OP(=O)(Oc1ccccc1C)Oc1ccccc1C | 0.789% (inactive) |
| Cc1ccn2nc(S(=O)(=O)Nc3c(F)cccc3F)nc2n1 | -0.471% (inactive) |
| O=[N+]([O-])C(Br)Br | 0.254% (inactive) |
| CC[N+]1(CC)CCC(OC(=O)C(O)(c2ccccc2)c2ccccc2)C1 (stereo not given) | -0.128% [at 26.5 µM] (inactive) |
| COP(=S)(OC)Oc1ccc([N+](=O)[O-])c(C)c1 | -0.876% (inactive) |
| Oc1ccc(Cl)c(Cl)c1 | 1.15% (inactive) |
